ANO1 activ = activators or potentiators of mouse TMEM16A chloride channel. Q8BHY3. HEK293 TMEM16A/YFP-H148Q/I152L, iodide quench fluorescence; hits give low values. B-score at 10 µM. 340,000 compounds, 0.3% hits. AID 623877;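 active = fluorescence-ratio B-score plate-corrected deviation score at least 3 library SD below zero, with starting fluorescence score within 5 deviations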;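 note: channel opened by trigger with iodide after compound preincubation; score built on the fluorescence ratio of max minus min over baseline; more negative score means more quench and so TMEM16A activation or potentiation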
CHT block = inhibits the human high affinity choline transporter | CHT-expressing cells, membrane potential dye, choline response; hits give low values | B-score at 10 µM | 310,000 compounds, 0.86% hits;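 active = B-score over 3 SD under the library average, and starting fluorescence ratio not unusually high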;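 note: choline stimulus applied at its EC90 after an EC20 pre-addition; B-score computed on integrated fluorescence ratio after choline addition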
CHT PAM = allosteric activators of human choline transporter CHT; Q9GZV3; CHT-expressing cells, membrane potential dye, choline EC20; hits give high values; LV-AA mutant CHT in HEK293 cells; B-score at 10 µM; 310,000 compounds, 0.49% hits; AID 488977;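 active = initial fluorescence not abnormally high and integrated response B-score, plate-corrected, over 3 SD above library mean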
Kir21 inh = inhibitors of mouse Kir2.1 inward-rectifier potassium channel; B-score at 10 µM; 310,000 compounds, 0.85% hits; HEK293-Kir2.1, FluxOR thallium flux fluorescence; hits give low values;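 active = fluorescence ratio B-score at or below minus 3 SD of library scores, with starting-brightness B-score within 2 SD, cut at about -4.2 in these data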;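 note: channel flux triggered by added potassium and thallium sulfate stimulus; B-score of peak minus minimum fluorescence over baseline after thallium stimulus; more negative B-score means stronger Kir2.1 block with less thallium influx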
GPR7 antagonist = antagonists of human GPR7 (neuropeptides B/W receptor 1); P48145; GPR7-expressing cells, fluorescence antagonist assay; inhibition, % at 4.4 µM; 290,000 compounds, 1.1% hits; in the data active = inhibition above about 16%, passing the limit was not always enough;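 note: cells stimulated with the agonist NPW; 0% = agonist with vehicle and 100% = vehicle without agonist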
Target sequence (P48145 whole entry, looked up): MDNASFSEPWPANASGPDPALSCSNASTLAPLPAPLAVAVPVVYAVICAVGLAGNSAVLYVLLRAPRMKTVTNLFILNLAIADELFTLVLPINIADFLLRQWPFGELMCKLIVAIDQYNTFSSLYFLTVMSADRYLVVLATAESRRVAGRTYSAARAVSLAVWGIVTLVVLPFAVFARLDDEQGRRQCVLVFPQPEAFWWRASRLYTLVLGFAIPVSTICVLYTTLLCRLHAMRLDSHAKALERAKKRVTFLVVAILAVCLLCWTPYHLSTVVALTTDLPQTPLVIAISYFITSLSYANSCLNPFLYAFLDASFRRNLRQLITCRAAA
TMEM16A inh = blocks the mouse calcium-activated chloride channel TMEM16A; 310,000 compounds, 1.2% hits; Q8BHY3; normalized B-score (activity score, 25-100; higher = stronger inhibition) at 10 µM; HEK293 TMEM16A/YFP iodide influx fluorescence, ionomycin;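 active = ratio plate-corrected score three or more library SD toward inhibition, starting fluorescence score within five deviations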;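 note: score derived from kinetic fluorescence span divided by baseline fluorescence per well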
Numbers without * were called inactive; i = inactive; / = no result shown. Sampled rows, rich in hits. Any-hit rate of the full collection: about 3.7%.

SMILES	ANO1 activ	CHT block	CHT PAM	Kir21 inh	GPR7 antagonist	TMEM16A inh
Cc1ccc2cc(C#N)c(N3CCCN(S(=O)(=O)c4ccc(F)cc4)CC3)nc2c1	-9.6*	i	i	-0.37	-5	i
Cc1ccc(NC(=S)Nc2ccc(Cl)c(Cl)c2)c(OC(F)F)c1	i	i	i	-2.6	-5	100*
Fc1ccccc1NC(=S)Nc1ccc(CN2CCOCC2)cc1	i	i	i	-0.29	-14	i
Cc1ccc(NC(=O)C(=O)c2ccc(C)cc2)cc1	i	i	i	0.2	0	i
CC1CCC(C(C)C)C(OC(=O)CSc2nnc(N)s2)C1 (stereo not drawn)	i	i	i	-4.2*	-2	i
COc1ccc(/C(C)=N/NC(=O)c2ccncc2)cc1[N+](=O)[O-]	i	i	i	-0.03	5	i
C=CCn1c(SC/C=C/c2ccccc2)nnc1-c1sc(N)nc1C	i	i	i	-5.7*	-7	i
CCCN1C2CCCC1CC(NC(=O)c1ccccc1OC)C2 (stereo not drawn)	i	i	i	-0.49	-3	100*
Cc1ncc([N+](=O)[O-])n1Cc1cccc(F)c1	i	i	i	-1.7	6	i
CCOC(=O)c1sc(N(Cc2ccccc2)C(=O)CCl)nc1C	i	i	i	-0.53	-15	i
CC/C(=N\NC(=O)c1ccc2c(c1)OCO2)C12CC3CC(CC(C3)C1)C2	-6.1*	i	i	0.68	7	i
O=C(CSc1ccc([N+](=O)[O-])cn1)Nc1ccccc1N1CCOCC1	i	i	i	-4.6*	-20	i
O=C(O)CSc1nnc(Cc2ccccc2)n1-c1ccccc1	i	i	i	-0.35	2	i
Oc1ccccc1Nc1nc(NCC2CCCO2)c2ccccc2n1 (stereo not drawn)	i	i	i	-12*	-7	i
CCC(NC(=O)c1oc2ccccc2c1COC)c1ccc(OC)cc1 (stereo not drawn)	i	i	i	-5.7*	-1	i
CSc1cccc(NC(=O)C2CCCN(S(=O)(=O)c3ccc(F)cc3)C2)c1 (stereo not drawn)	i	i	i	0.85	19*	i
Cc1c(Cc2ccccc2)c(=O)oc2cc(O)cc(O)c12	i	i	i	-5.3*	-6	i
CSc1c(CN2CCN(C)CC2)c2ccccc2n1C	i	i	i	-0.4	/	i
Cc1coc2c(C)c3oc(=O)c(CCC(=O)N4CCC(C(=O)NCCCC(=O)O)(c5ccccc5)CC4)c(C)c3cc12	i	i	i	1.6	-3	i
CCCc1ccc(Oc2coc3cc(OCC(=O)Nc4ccccc4C)ccc3c2=O)cc1	-5.2*	i	i	-0.47	-10	i
CNc1nc(-c2c[nH]c3ccccc23)cs1	i	i	i	-1	-5	i
CC1CC(C)CN(CCOCCSc2ccc(Cl)cc2)C1 (stereo not drawn)	i	i	i	-4.5*	18	i
OC(COc1c(F)cc(Br)cc1F)CN1CCc2ccccc2C1 (stereo not drawn)	i	i	i	-7*	-10	i
CCOc1ccccc1C(=O)Nc1ccc(-n2nncc2C(C)(C)C)cc1	i	i	i	1.2	1	i
CC(=O)c1ccc(NC(=O)CO/N=C(\C)c2cccs2)cc1	i	i	i	0.03	20*	i
SMILES	ANO1 activ	CHT block	CHT PAM	Kir21 inh	GPR7 antagonist	TMEM16A inh
CCOc1ccc(C(C)NC(=O)c2ccc3c(c2)NC(=O)C(C)S3)cc1OCC (stereo not drawn)	i	/	/	/	/	/
CCn1cc(C(=O)OCC(=O)c2ccccc2)c(=O)c2ccc(C)nc21	i	/	/	0.87	-2	/
COc1ccc(OC)c(Cc2nnc(CCC(=O)NC3C4CC5CC(C4)CC3C5)o2)c1 (stereo not drawn)	i	i	i	-1.2	17	i
COc1ccc(CCNC(=O)c2ccc3nc(N4CCCCC4)sc3c2)cc1OC	i	i	i	-0.04	-7	i
NC(=NCCc1c[nH]c2ccccc12)NC(=O)c1ccc(F)cc1	i	i	i	-7.2*	-5	i
O=C(NCCc1ccccc1F)c1cccc2cccnc12	i	i	i	2	3	i
COc1ccc(C2=NOC(C(=O)NC(C)C)C2)cc1 (stereo not drawn)	i	i	i	0.13	-3	i
CCCCOc1ccc(C(=O)NCC(=O)N2CC(C)CC(C)C2)cc1 (stereo not drawn)	i	/	/	/	/	/
C[C@H](CO)N1C[C@H](C)[C@@H](CN(C)C(=O)NC2CCCCC2)Oc2ccc(NS(C)(=O)=O)cc2C1=O	i	/	/	/	/	/
CC(=O)N1CCN(c2ccc(NC(=O)c3ccc4c(c3)OCCO4)cc2Cl)CC1	i	i	i	2.9	6	i
COc1ccc([C@H]2CC(=O)C=C(c3ccc(-c4ccccc4)c(F)c3)C2)cc1OC	-6.2*	/	/	/	/	/
S=C(NCCSCc1ccc(Cl)c(Cl)c1)Nc1ccccc1	i	i	i	0.66	-17	100*
Cc1ccc(F)c(NC(=O)c2ccc(Cn3cc(Cl)cn3)cc2)c1	i	i	i	0.09	34*	i
Cc1ccc(CN2CCC(C(=O)Nc3ccc(Oc4cccnc4)cc3)CC2)cc1	i	/	/	-4.8*	-13	/
Cc1ccc(C(=O)C(c2ccccc2)N2Cc3ccccc3C2=N)cc1 (stereo not drawn)	i	i	i	-8.3*	-20	100*
Cc1nn(-c2cc(C(F)(F)F)ccc2Cl)c2nc(C(Cl)(Cl)Cl)[nH]c(=O)c12	i	i	i	0.54	-6	100*
CCOC(=O)C1=C(C)N=c2s/c(=C\c3ccc(O)c([N+](=O)[O-])c3)c(=O)n2C1c1ccccc1OC (stereo not drawn)	i	i	i	0.85	-22	100*
CN(C)c1cc(-c2cccc(C(F)(F)F)c2)oc(=O)c1Cl	i	i	i	-0.17	/	i
CCN(CC)S(=O)(=O)c1ccc(N2CCc3ccccc3C2)nc1	i	i	i	-1.6	-10	i
O=C1CC(c2ccc(Cl)cc2)c2c(O)cc(O)cc2O1 (stereo not drawn)	i	i	i	-1.7	-5	i
CCOc1ccc(NC(=O)c2cc(=O)[nH]c3ccccc23)cc1	i	i	i	-0.22	-6	i
COc1ccc(Br)cc1S(=O)(=O)N1CCOCC1	i	i	i	0.05	-13	i
COC(=O)CC1C(=O)NCCN1C(=O)CSc1nc2ccccc2o1 (stereo not drawn)	i	i	i	-1.2	22*	i
O=C(C1CCC(CNS(=O)(=O)c2cccc3nsnc23)CC1)N1CC=C(c2ccccc2)CC1 (stereo not drawn)	i	i	i	0.4	-7	i

Assay outcomes as filed in PubChem BioAssay.
